# Experimental data from article PMC5540273 (PLoS ONE, 2017).
# Tested on: NEK10
# Conditions: concentration: 1 μM, replicates: in singlicate; n = 1
# 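Also: KINOMEscan kinase panel screen.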
row,Structure (SMILES),%Inh [%]
1,COc1ccc(Nc2nccc(N3CCC(NC(=O)C(C)c4ccc(Cl)cc4)CC3)n2)cc1 (stereo not drawn) [GSK1379812],43
2,CCc1ccc(-c2ccc3c(c2)-c2n[nH]cc2S(=O)(=O)N3C)cc1,0
3,CC(=O)c1c(C)c2cnc(Nc3ccc(N4CCNCC4)cn3)nc2n(C2CCCC2)c1=O,13
4,Cn1cncc1C(=O)NC1CCN(c2ccnc(Nc3ccc(F)cc3)n2)C1 (stereo not drawn) [GSK1379717],0
5,CNc1cc(-c2ccc3c(N)n[nH]c3c2)nc(N)n1 [GSK2224810],0
6,CN1c2ccc(-c3ccc(C(N)=O)cc3)cc2-c2[nH]ncc2S1(=O)=O,0
7,COc1ccc(-c2coc3ccc(-c4nnc(C)o4)cc23)cc1,47
8,Cc1ccc(NC(=O)Nc2ccccc2F)cc1-c1ccc(C(=O)Nc2ccncc2)cc1 [GSK1398477],9
9,O=C(Nc1n[nH]c2nc(-c3ccco3)c(Br)cc12)C1CCN(Cc2ccccc2)C1.O=C(O)[C@H](O)[C@@H](O)C(=O)O (stereo not drawn) [SB-742034],0
10,FC(F)(F)c1ccccc1-c1cc(-c2c[nH]nc2-c2ccccn2)ccn1 [GW679396],9
11,COc1nccc(-c2c(-c3ccc(F)cc3)ncn2CCCN2CCOCC2)n1 [SB-282852],0
12,COc1cccc(CNC(=O)NC2CCN(c3ccnc(Nc4ccc(F)cc4)n3)C2)c1 (stereo not drawn) [GSK1379723],0
13,COC(=O)C(NC(=O)NC1CCN(c2ccnc(Nc3ccc(F)cc3)n2)C1)c1ccccc1 (stereo not drawn) [GSK1379712],0
14,CNCc1ccc2nc(NC(=O)c3ccc(C(C)(C)C)cc3)cn2c1,20
15,Cc1ccc(NC(=O)Nc2ccc(Cl)cc2)cc1-c1ccc(C(=O)Nc2ccncc2)cc1 [GSK1398472],13
16,Cn1cncc1-c1cc2c(Nc3ccc(OCc4ccccc4)cc3)ncnc2cn1 [GW281179],17
17,Fc1ccc(-c2nc3n(c2-c2ccncc2)CCS3)cc1 [GI98581],14
18,COc1ccc(CSc2nnc(-c3ccc4ncsc4c3)o2)cc1C(F)(F)F,8

row,Structure (SMILES),%Inh [%]
1,Cc1ccc(NC(=O)Nc2ccccc2)cc1-c1ccc(C(=O)Nc2ccncc2)cc1 [GSK1398471],10
2,COc1ccc2cc(-c3nc(-c4ccccc4C(C)C)[nH]c3-c3ccncc3)ccc2c1 [SB-660566],45
3,O=C1NC(=O)C(c2ccc(Cl)cc2)=C1Nc1cccc(Cl)c1 [SB-317651],0
4,CC(C)c1cc(-c2ccc3c(N)n[nH]c3c2)nc(N)n1 [GSK2250882],8
5,Cc1c(Cn2c3ccccc3n3c(=O)cc(N4CCOCC4)nc23)cccc1C(F)(F)F [GSK2306394],0
6,COC(=O)C(Cc1ccccc1)NC(=O)NC1CCN(c2ccnc(Nc3ccc(F)cc3)n2)C1 (stereo not drawn) [GSK1379714],14
7,CS(=O)(=O)Cc1ccc(Nc2nccc(-c3c(-c4cccc(NC(=O)C5CCCCC5)c4)nn4ncccc34)n2)cc1 [GSK350559],22
8,Nc1nccc(-c2c(-c3ccc(F)cc3)ncn2C2CCN(Cc3ccccc3)CC2)n1 [SB-219980],0
9,CC(C)c1ccc(O)cc1Nc1ccnc2ccc(C(F)(F)F)cc12 [GW482059],0
10,CNc1nc(-c2ccc3c(N)n[nH]c3c2)cc(N2C[C@@H](C(=O)NC3CCCCC3)OC[C@H]2C)n1 [GSK2375584],9
11,CCn1c(-c2ccccc2)nc2cnccc21 [SB-733416],17
12,CCCCc1nn2ncccc2c1-c1ccnc(NC2CC2)n1 [GW684374],0
13,Nc1cccc(-c2ccc3c(N)n[nH]c3c2)n1 [GSK2192730],0
14,CS(=O)(=O)CCNCc1nc(-c2ccc3ncnc(Nc4ccc(OCc5ccccc5)c(Cl)c4)c3c2)cs1.Cl [GW582764],11
15,COc1cccc(NC(=O)Nc2ccc(C)c(-c3ccc(C(=O)Nc4ccncc4)cc3)c2)c1 [GSK1398474],47
16,CC[C@@H]1CO[C@H](C(=O)Nc2ccccc2)CN1c1cc(-c2ccc3c(N)n[nH]c3c2)nc(NC)n1 [GSK2376236],0
17,COc1ccc(CSc2nnc(-c3ccc4nccn4c3)o2)cc1C(F)(F)F,13
18,Nc1ncnc2occ(-c3ccc4c(c3)CCN4C(=O)Cc3cc(F)ccc3F)c12 [GSK2645446],1
